# Screens deposited in PubChem BioAssay by National Center for Advancing Translational Sciences (NCATS).
# Many of the other results were omitted from the sample, so hits are more common in it than they were.
# AMA1 RON2 block: inhibitors of Plasmodium falciparum AMA1-RON2 interaction; AID 720542; Potency, µM (highest dose often 58.2 µM), for the others: at the top dose activity change, negative = inhibition, most hits filed as inhibitors; actives 0.2% (n = 360,000); AlphaScreen AMA1-biotinylated RON2 peptide binding; active = well fitted inhibition curve with a large enough effect; inconclusive = small, poorly fitted or top-dose-only effect; inactive = no such curve, though single readings can be large or run the other way;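 note: potency is the fitted concentration of half-maximal effect; 0% = vehicle wells and -100% = peptide control; nearly all actives have a fitted effect of over 45% in size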
#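 AMA1 (3D7) with his tag at 25 nM final met compounds first, then biotinylated RON2 peptide at 25 nM; detection used donor plus acceptor beads, 10 µg/mL apiece, read by AlphaScreen after 30 min at room temperature.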
# LASV entry inh: inhibitors of Lassa virus binding or cell entry; Lassa virus pseudotype entry inhibition, cell reporter; Potency, µM (titrated, usually from 37.9 µM), inactives show at the highest dose activity change, negative = inhibition, hits mostly inhibitors; actives 1.2% (n = 300,000); calls by dose curve; tested in HEK293 cells; note: potency is the fitted concentration of half-maximal effect; % is set by controls: 0 for no effect and ±100 for the full control effect; nearly all actives have a fitted effect of over 50% in size
# CHX counter: counter-screen for Shiga toxin inhibitors: cycloheximide protein synthesis inhibition; cell reporter, cycloheximide protein synthesis inhibition counterscreen; max response, %; actives 12% (n = 300,000); AID 2314; in the data active = max response mostly above about 13%, no sharp cut-off; inactive = mostly below about 14%; note: read at 38.3 µM for the half of the compounds with a filed dose; 0% is about no effect
# Shiga inhibitor: Shiga toxin inhibition; Vero cells, Shiga toxin protein synthesis inhibition reporter; inhibition, % at 38.7 µM; actives 9.2% (n = 290,000); AID 2315; in the data active = inhibition mostly above about 28%, no sharp cut-off; inactive = mostly below about 43%; note: 0% is about no effect
# MARV entry inh: inhibitors of Marburg virus binding or cell entry; Marburg virus pseudotyped entry inhibition, cell reporter; Potency, µM (top dose mostly 37.8 µM), without a hit: at the highest dose activity change, negative = inhibition, most hits filed as inhibitors; actives 1.8% (n = 300,000); calls by dose curve; tested in HEK293 cells; note: potency is the fitted concentration of half-maximal effect; % is set by controls: 0 for no effect and ±100 for the full control effect
# Numbers without * were called inactive; u = inconclusive; x = not tested or not shown; + = active, no number; [ ] = another dose, or the depositor's remark.
SMILES,AMA1 RON2 block,LASV entry inh,CHX counter,Shiga inhibitor,MARV entry inh
O=C(Nc1ccccc1)c1cccc(C(=O)Nc2ccccc2)n1,3%,0%[46.1 µM],-2,-5,-1%[46.1 µM]
C/C(Cn1cnc([N+](=O)[O-])n1)=N\NC(=O)c1ccncc1,37%,11%,4,16,-21%
COc1ccc(C(=O)CC(=O)C(=O)Nc2ccc(C)c(C)c2)cc1,10%,11%[46.1 µM],18*,94*,u
CCN(CC)S(=O)(=O)c1cc(NC(=O)NCCCl)ccc1C,9%,u,7,24,9%[46.1 µM]
CCOC(=O)N1CCN(C(=O)CCSc2ccc(Cl)cc2)CC1,11%,u,13,18,u
COCCN1C(=O)COc2ccccc2C1C(=O)NC(C)(C)C (stereo not given),0%,x,x,x,x
O=C(C1CC(c2cccc(Br)c2)=NO1)N1CCc2ccccc2C1 (stereo not given),14%,-2%,18*,21,0%
COc1ccc(NC(=O)Cn2c(=O)n(CCC(=O)NCCc3ccc(OC)c(OC)c3)c(=O)c3ccccc32)cc1Cl,x,25%[46.1 µM],x,x,-9%[46.1 µM]
Cn1ncc([N+](=O)[O-])c1C(=O)Nc1ccc(-c2nc3ccccc3[nH]2)cc1,-2%,u,42*,48*,0%
COc1c(C(=O)NNC(=O)c2ccccc2)csc1Br,22%,u,35*,48*,-23%
CC(=O)n1cc(/C=N/NC(=O)c2ccccc2O)c2ccccc21,115%,x,26*,66*,x
N#C/C(=C\c1ccc(-c2ccc(C(=O)O)cc2)o1)C(=O)Nc1ccccc1C(=O)O,x,12%[46.1 µM],x,x,x
CCCN(CC(=O)Nc1ccccc1C)C(=O)C1CCN(S(=O)(=O)c2ccc(C)c(C)c2)CC1,-14%,x,x,x,x
Cc1c(NC(=O)c2ccc3c4c(cccc24)CC3)c(=O)n(-c2ccccc2)n1C,-1%,8%,-3,-19,-3%
CC1CCN(c2ccc(-c3cccc(NC(=O)C(F)(F)F)c3)nn2)CC1,16%,2.2µM*,-16,-27,u
COc1cc(CCC(=O)NNC(=O)c2cccc(Cl)c2)cc(OC)c1OC,93%,1%,-8,20,8%[46.1 µM]
Cc1cccc(C)c1Nc1nnc(SCc2nc3ccccc3s2)s1,0%,-9%,50*,69,u
COc1ccc(-c2nc(C3CCCCC3)no2)cc1OC,5%,49%[14.3 µM],53*,163*,u
COc1ccc2nc(NC(=O)CSc3nc4ccccc4o3)sc2c1,-3%,-18%,40*,134*,-20%
CCOc1ccc(CNc2ccc3c(c2)nc(C)n3C)cc1,-23%,-19%,25*,+,u
Cc1ccc(NC(=O)c2ccc(S(=O)(=O)C(F)F)cc2)c(C)c1,-4%,1%,28*,+,5%
O=C(N/N=C/c1ccc([N+](=O)[O-])s1)c1cccc(Br)c1,37%,-29%,-2,5,u
COC(=O)Nc1ccc(SCC(=O)c2ccc(Cl)cc2)cc1,6%,u,9,20,-3%[46.1 µM]
CC(C)(C)NC(=S)NNC(=O)c1ccccc1Cl,54%[2.32 µM],12%,10,20,37%
O=C(/C=C/c1ccccc1)/C=C/c1ccccc1,-4%,u,50*,134*,9.2µM*
SMILES,AMA1 RON2 block,LASV entry inh,CHX counter,Shiga inhibitor,MARV entry inh
Cc1nc2ccc(OC(=O)c3ccccc3)cc2s1,13%,x,13*,19,x
COc1ccc(CN2CCN(C(=O)Cc3ccccc3)CC2)c(OC)c1,-3%,-3%,-1,-3,-3%
CN(Cc1cc2ccccc2[nH]c1=O)S(=O)(=O)c1ccccc1,11%,u,19*,33,25%
Cc1ccc(NC(=O)C(=O)NCC2CCCO2)cc1C (stereo not given),8%,x,31*,100*,x
Cc1ccccc1OCc1nc(-c2cccnc2)no1,20%,12%[46.1 µM],-5,-2,6%[46.1 µM]
O=C(/C=C/Nc1ccc(S(=O)(=O)Nc2cnc3ccccc3n2)cc1)c1ccccc1,-3%,-9%,28*,61,-28%[46.1 µM]
COc1ccc(CN2C(=O)C(C)N(C(=O)c3c(F)cccc3F)c3ccccc32)cc1 (stereo not given),-1%,x,4,15,x
Cc1ccc(NC(=O)CCSc2nc(-c3ccco3)cc(C(F)(F)F)n2)cc1F,x,-5%[46.1 µM],x,x,u
O=[N+]([O-])c1ccc(NNC(=S)Nc2ccccc2)cc1,-29%,-1%,37*,97*,u
Cc1ccc(C(=O)NCc2ccc3c(c2)CCN3C(=O)c2ccc(C)cc2)cc1,x,-24%[46.1 µM],x,x,x
COc1cc(/C=N/Nc2nc(Nc3ccccc3)nc(-n3nc(C)cc3C)n2)cc(OC)c1OC,25%,16µM*,18*,45*,7.3µM*
CCCc1cc(C(=O)Nc2ccccc2SC)no1,33%,x,62*,88*,x
O=C(NC(=S)Nc1cccc(NC(=O)c2ccccc2Cl)c1)c1cccs1,37%,-7%,15*,10,-2%
Cc1cccc(C)c1NC(=O)CNC(=O)CNC(=O)c1ccc2ccccc2c1,13%,x,x,x,x
CC1(C(=O)NS(=O)(=O)c2ccc3c(c2)CCO3)CCN1C(=O)c1ccccc1CCc1ccccc1 (stereo not given),-11%,x,x,x,x
CC1=C(C(=O)OCC2CCCO2)C(c2ccc(Cl)cc2)NC(=O)N1 (stereo not given),-11%,x,-1,-11,u
O=C(Cc1cccs1)N/N=C/c1ccccc1,20%,u,15,27,-5%[46.1 µM]
Cc1cc(C)n2c(Nc3ccc4c(c3)OCCO4)c(-c3ccccc3)nc2n1,-15%,-18%[46.1 µM],46*,52*,u
O=C(CCn1cnnn1)Nc1ccc(F)cc1,3%,11%,26*,66*,u
NC(=O)c1ccc2c(=O)c(O)c(-c3cc(Cl)c(N)c(Cl)c3)[nH]c2c1,34%,x,-2,10,x
CC(=O)Nc1cccc(NC(=O)COc2ccc3c(c2)OCO3)c1,11%,-31%[46.1 µM],27*,60*,u
CCCOc1ccc(C(=O)Nc2cccc(-c3nc4ccccc4[nH]3)c2)cc1,x,-17%[46.1 µM],x,x,1%[46.1 µM]
O=C(/C=C/c1ccc2c(c1)OCO2)c1cccnc1,13%,16%[46.1 µM],22*,29,0%[46.1 µM]
CC(C)C(=O)Nc1cccc(NC(=S)NC(=O)c2cccs2)c1,-2%,8%,33*,75*,25%
CC1CCCCC1NC(=O)COC(=O)CNC(=O)c1cccc(F)c1 (stereo not given),22%,6%,-4,-15,-14%[14.2 µM]
CCN(/N=C/c1ccc(Cl)cc1)c1cc(=O)n(C)c(=O)[nH]1,15%,7%,34*,+,-18%
CCCC(=O)N1c2nc(C(C)C)nn2C2(CCCCC2)[C@@H]2CCCC[C@@H]21,x,19%[46.1 µM],x,x,-16%[46.1 µM]
COCn1c(-c2ccc(OC)cc2)nc2ccccc21,1%,-19%,51*,+,-17%[46.1 µM]
CC(=O)Nc1ccccc1OCc1cc(=O)n2c3c(sc2n1)CCCC3,x,17%[46.1 µM],x,x,10%[46.1 µM]
Cc1cc(NC(=O)c2csc([C@@H]3O[C@H](CO)[C@H](O)[C@H](O)[C@H]3O)n2)n(C)n1,57%,x,x,x,x
